PubChem BioAssay
Active and inactive are the calls of the source.

Experiments:
[1] = small molecules captured by biotinylated probe aFSTL3 – biochemical, small-molecule microarray, fluorescence 635/667, stem cell growth factor project, primary screen (AID 1064); conditions: higher = more signal;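 also: measures binding of the biotinylated anti-FSTL3 antibody to printed compounds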
[2] = binders from COS7 lysate, DM2A8 probe, primary screen, torsin A project, cell lysate, small-molecule microarray, fluorescence 635/667 (AID 1065); conditions: higher = more signal, COS7 lysate expressing mutant human TOR1A
[3] = small molecules captured by biotinylated probe aFGF2 – biochemical, small-molecule microarray, fluorescence 635/667, stem cell growth factor project, primary screen (AID 1067); conditions: higher = more signal;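 also: measures binding of biotinylated aFGF2 protein to printed compounds on slides; z-score merges feature fluorescence and signal-to-noise across triplicate slides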
[4] = small molecules captured by biotinylated probe aFGF10 – biochemical, small-molecule microarray, fluorescence 635/667, stem cell growth factor project, primary screen (AID 1071); conditions: higher = more signal;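 also: score merges 667 nm spot intensity and signal to noise from triplicate slides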
[5] = target: Neurogenic locus notch homolog protein 2 (Homo sapiens) (UniProt Q04721); experiment: small molecules binding Notch2 protein – biochemical, small-molecule microarray, 635 nm fluorescence, stem cell growth factors, primary screen (AID 1073); conditions: higher = more signal
Chain of Neurogenic locus notch homolog protein 2 (Homo sapiens) (Q04721 whole entry, looked up, canonical isoform): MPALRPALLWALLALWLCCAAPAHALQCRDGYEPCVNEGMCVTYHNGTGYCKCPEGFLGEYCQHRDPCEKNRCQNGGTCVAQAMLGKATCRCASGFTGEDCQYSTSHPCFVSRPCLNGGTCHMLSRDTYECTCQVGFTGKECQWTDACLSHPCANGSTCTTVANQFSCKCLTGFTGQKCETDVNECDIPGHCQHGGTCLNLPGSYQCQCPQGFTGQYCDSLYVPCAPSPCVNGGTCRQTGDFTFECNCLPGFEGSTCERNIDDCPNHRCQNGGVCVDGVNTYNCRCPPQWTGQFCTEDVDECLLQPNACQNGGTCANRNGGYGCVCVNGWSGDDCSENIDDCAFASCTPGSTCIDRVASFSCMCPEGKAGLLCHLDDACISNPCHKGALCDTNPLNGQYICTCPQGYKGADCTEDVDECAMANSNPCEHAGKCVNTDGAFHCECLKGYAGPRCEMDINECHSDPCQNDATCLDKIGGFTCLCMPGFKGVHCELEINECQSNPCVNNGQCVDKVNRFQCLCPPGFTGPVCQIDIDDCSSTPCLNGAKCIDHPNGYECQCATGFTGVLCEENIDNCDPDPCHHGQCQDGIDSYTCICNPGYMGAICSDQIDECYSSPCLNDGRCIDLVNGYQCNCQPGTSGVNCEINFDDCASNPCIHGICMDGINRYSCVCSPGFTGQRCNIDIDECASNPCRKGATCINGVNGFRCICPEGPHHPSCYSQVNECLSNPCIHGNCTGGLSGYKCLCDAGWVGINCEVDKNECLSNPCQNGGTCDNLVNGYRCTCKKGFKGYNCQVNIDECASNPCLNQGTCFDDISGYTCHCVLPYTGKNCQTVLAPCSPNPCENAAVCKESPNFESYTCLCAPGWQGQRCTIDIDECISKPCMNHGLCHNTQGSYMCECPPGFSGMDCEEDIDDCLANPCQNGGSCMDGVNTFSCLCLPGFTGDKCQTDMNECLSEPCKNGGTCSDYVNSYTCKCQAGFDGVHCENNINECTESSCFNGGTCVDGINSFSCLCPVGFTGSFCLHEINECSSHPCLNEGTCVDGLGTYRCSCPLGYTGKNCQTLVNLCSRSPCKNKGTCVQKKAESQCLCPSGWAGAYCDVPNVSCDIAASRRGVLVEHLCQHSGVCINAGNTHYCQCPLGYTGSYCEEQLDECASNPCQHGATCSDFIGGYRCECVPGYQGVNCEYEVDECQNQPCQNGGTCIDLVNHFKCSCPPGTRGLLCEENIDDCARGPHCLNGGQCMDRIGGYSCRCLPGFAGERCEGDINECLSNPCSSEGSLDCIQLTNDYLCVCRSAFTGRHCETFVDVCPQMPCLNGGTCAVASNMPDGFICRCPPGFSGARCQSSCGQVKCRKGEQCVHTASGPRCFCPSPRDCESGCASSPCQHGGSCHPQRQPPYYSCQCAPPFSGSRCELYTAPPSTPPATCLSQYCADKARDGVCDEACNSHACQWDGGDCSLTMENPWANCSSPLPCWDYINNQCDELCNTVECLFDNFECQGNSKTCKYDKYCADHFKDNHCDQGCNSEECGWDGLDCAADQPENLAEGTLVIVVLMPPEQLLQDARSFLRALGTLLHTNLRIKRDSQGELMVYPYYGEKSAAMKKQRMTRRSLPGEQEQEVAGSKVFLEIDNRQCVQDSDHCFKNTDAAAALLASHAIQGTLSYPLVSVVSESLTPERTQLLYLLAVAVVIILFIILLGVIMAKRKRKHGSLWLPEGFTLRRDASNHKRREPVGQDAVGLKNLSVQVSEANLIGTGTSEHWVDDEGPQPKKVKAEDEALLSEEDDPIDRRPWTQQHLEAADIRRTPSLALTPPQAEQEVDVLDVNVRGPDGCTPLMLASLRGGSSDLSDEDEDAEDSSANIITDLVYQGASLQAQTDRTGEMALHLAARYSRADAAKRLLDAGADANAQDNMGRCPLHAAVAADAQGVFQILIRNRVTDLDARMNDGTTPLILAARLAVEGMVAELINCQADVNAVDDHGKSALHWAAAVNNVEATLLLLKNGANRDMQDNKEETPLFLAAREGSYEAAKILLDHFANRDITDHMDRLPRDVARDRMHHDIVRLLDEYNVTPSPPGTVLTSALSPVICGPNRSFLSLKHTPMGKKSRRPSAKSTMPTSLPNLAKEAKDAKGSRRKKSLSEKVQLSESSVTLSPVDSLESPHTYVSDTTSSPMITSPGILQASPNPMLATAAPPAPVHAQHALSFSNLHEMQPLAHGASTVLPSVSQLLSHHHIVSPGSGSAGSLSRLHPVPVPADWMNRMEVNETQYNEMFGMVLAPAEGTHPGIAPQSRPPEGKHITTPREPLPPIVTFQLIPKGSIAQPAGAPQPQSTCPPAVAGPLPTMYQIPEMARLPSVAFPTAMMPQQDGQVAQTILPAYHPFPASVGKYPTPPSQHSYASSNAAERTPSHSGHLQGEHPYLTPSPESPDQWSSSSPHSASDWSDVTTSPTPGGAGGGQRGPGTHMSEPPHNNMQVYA

[6] = target: Pro-neuregulin-1, membrane-bound isoform (Homo sapiens) (UniProt Q02297); experiment: small molecules binding neuregulin-1 protein – biochemical, small-molecule microarray, fluorescence 635/667, psychiatric disease protein project, primary screen (AID 1075); conditions: NRG1 binding, 635 nm fluorescence, higher = more signal;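 also: score combines 667 nm spot fluorescence with signal to noise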
Chain of Pro-neuregulin-1, membrane-bound isoform (Homo sapiens) (Q02297 whole entry, looked up, the tested form may be a part, canonical isoform): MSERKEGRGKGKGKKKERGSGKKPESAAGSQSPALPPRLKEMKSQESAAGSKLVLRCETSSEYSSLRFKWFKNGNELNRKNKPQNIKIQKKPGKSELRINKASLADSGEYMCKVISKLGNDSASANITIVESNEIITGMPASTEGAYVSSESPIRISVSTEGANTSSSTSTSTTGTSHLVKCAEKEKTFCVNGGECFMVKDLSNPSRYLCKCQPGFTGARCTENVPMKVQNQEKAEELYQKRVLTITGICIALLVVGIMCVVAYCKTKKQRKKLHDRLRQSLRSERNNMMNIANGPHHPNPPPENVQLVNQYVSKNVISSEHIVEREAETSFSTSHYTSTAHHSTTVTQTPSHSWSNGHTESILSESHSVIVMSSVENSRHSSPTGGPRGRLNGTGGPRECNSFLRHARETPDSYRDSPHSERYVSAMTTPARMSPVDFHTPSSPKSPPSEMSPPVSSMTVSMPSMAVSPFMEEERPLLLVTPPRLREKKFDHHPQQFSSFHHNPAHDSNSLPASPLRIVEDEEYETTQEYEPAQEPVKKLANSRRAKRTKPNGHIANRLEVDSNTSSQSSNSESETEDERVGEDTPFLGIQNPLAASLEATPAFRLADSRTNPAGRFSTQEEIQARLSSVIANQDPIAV

[7] = system: Neuregulin-1 EGF-like domain; experiment: small molecules binding NRG1 EGF domain – biochemical, small-molecule microarray, 635 nm fluorescence, primary screen (AID 1081); conditions: higher = more signal;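 also: binding of the protein to compounds printed on small-molecule microarray slides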
[8] = FRG1 expression reporter modulators in myotubes – cell-based, C2C12 myotubes, firefly/Renilla luciferase, luminescence, FRG1 inhibition for FSHD, primary screen (AID 1084); conditions: FRG1 promoter luciferase, higher = more signal, called active from +8 up or from −8 down
[9] = small molecules captured by biotinylated probe aFST – biochemical, small-molecule microarray, fluorescence 635/667, stem cell growth factor project, primary screen (AID 1086); conditions: higher = more signal;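 also: score merges 667 nm fluorescence with signal-to-noise of each printed compound spot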
[10] = binders of probe aHhip on microarray, primary screen, stem cell growth factor project, biochemical, small-molecule microarray, fluorescence 635/667 (AID 1087); conditions: higher = more signal;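 also: score merges spot fluorescence at 667nm with spot signal to noise ratio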

Structure (SMILES) | composite z-score [1] | composite z-score [2] | composite z-score [3] | composite z-score [4] | composite z-score [5] | composite z-score [6] | composite z-score [7] | z-score [8] | composite z-score [9] | composite z-score [10]
CCOC(=O)C[C@H]1[C@H](OC(=O)c2ccc(C(=O)c3ccccc3)cc2)[C@@H](NC(=O)CC(C)C)c2cc(OCCCO)ccc2N1C(=O)c1ccc2ccccc2n1 | -0.538 | 0.154 | -0.0715 | 0.86 | 1.28 | 0.621 | 1.22 | -0.291 (inactive) | 0.334 | -0.137
COC(=O)[C@@]1(Cc2ccc(F)cc2)[C@H]2c3cc(C(=O)N(C)C)n(Cc4ccc(Cl)c(C(F)(F)F)c4)c3C[C@H]2CN1C(=O)c1ccccc1 | 1.15 | 1.65 | -0.0355 | 0.215 | 1.74 | 1.83 | 1.31 | 1.3 (inactive) | 1.71 | -0.0296
CC(C)c1ccc(NN2C(C(O)c3ccc(B(O)O)cc3)C=CC3C(=O)N(c4ccccc4)C(=O)C32)cc1 (stereo not given) | 0.842 | 0.0275 | 0.185 | 1.13 | 1.63 | 1.19 | 1.15 | 0.87 (inactive) | 1.67 | 0.0722
CCOC(=O)[C@H]1C/C=C/C[C@H](C(=O)OCC)C(=O)O[C@H]2[C@@H](OC)O[C@H](CO)[C@@H](OC(=O)c3c(OC)cccc3OC)[C@@H]2OC1=O | 1.03 | 0.321 | -0.0275 | 0.259 | 0.297 | 1.12 | 1.02 | 0.418 (inactive) | 0.951 | 1.32
COc1cc2c(cc1O)C(c1cccs1)N(C)CC2 (stereo not given) | -0.101 | -0.493 | -0.201 | -0.143 | -0.521 | -0.714 | -0.31 | 0.52 (inactive) | -0.166 | -0.0994
CC[C@@H]1C=C(C(=O)O)[C@H](c2ccc(Br)cc2)N1S(=O)(=O)c1ccc(C)cc1 | 0.191 | 0.0963 | 0.0746 | 0.638 | 1.26 | 1.93 | 0.503 | -1.18 (inactive) | 0.614 | 0.141
COc1ccc(/C=C/C=O)cc1 | -0.0583 | 0.144 | -0.0982 | 0.19 | 0.173 | -0.802 | -0.562 | 0.599 (inactive) | 0.0803 | 0.0975
C=C(CCCC)/C(=C/C[C@@H](OC(C)=O)c1ccc(OCCO)cc1)c1cnc2ccccc2c1 | 0.0374 | 0.372 | -0.0598 | 0.242 | 0.913 | 0.952 | 1.01 | -1.51 (inactive) | -0.156 | -0.0618
CN1C(=O)C2C=CC(C(O)c3ccco3)N(Nc3ccccc3)C2C1=O (stereo not given) | 0.034 | 0.438 | 0.0772 | 0.321 | 1.06 | 1.51 | 1.28 | 0.0122 (inactive) | -0.104 | -0.0581
COC(=O)C(CC#Cc1ccc2c(c1)[C@]1(C(=O)N2)[C@H](C(=O)Nc2nc3ccccc3s2)[C@H]2C(=O)O[C@H](c3ccccc3)[C@H](c3ccccc3)N2[C@@H]1c1ccc(O)cc1)C(=O)OC | -0.485 | 0.919 | 0.0495 | 0.621 | 1.33 | 1.37 | 1.36 | 1.28 (inactive) | 0.688 | -0.0618
C=CCN1C(=O)[C@@]2(Cc3ccccc31)N=C(c1ccc(OCCCO)cc1)O[C@H]2c1ccccc1 | 1.12 | 0.282 | 0.0085 | -0.112 | 1.01 | 1.24 | 1.23 | -2.07 (inactive) | 0.83 | -0.144
C=CCNC(=O)[C@@H]1[C@H]2C(=O)O[C@H](c3ccccc3)[C@H](c3ccccc3)N2[C@H](c2ccc(OCCO)cc2)[C@@]12C(=O)Nc1ccc(C#CCC(C(=O)OC)C(=O)OC)cc12 | 0.148 | 0.694 | 0.0185 | 0.721 | 0.89 | 1.81 | 1.3 | 0.141 (inactive) | 0.452 | 0.0505
NC(=O)NCC#Cc1ccc2c(c1)[C@]1(C(=O)N2)[C@H](C(=O)Nc2nc3ccccc3s2)[C@H]2C(=O)O[C@H](c3ccccc3)[C@H](c3ccccc3)N2[C@@H]1c1ccccc1OCCO | 1.85 | 0.407 | 0.0863 | 1.01 | 1.03 | 1.57 | 0.406 | 1.62 (inactive) | 1.39 | -0.0478
CCOC(=O)C[C@H]1[C@H](OC(=O)c2ccc(C(=O)c3ccccc3)cc2)[C@@H](NC(=O)c2ccc3ccccc3n2)c2cc(OCCCO)ccc2N1C(=O)c1ccccc1 | -0.384 | 0.264 | 0.0498 | 1.03 | 0.454 | 0.45 | 0.975 | 0.823 (inactive) | 0.493 | -0.243
CN(C)CCCC[C@@H]1NC(=O)[C@@H]2C[C@H](C(=O)NCCCCCCN)[C@H](c3cccc(OCCO)c3)N2C1=O | 1.58 | 2.15 | 0.044 | 0.973 | 1.57 | 2.24 | 1.42 | 0.0194 (inactive) | 0.88 | -0.103
COc1ccc(C#Cc2ccc3c(c2)[C@]2(C(=O)N3)[C@H](C(=O)NC[C@H](O)c3ccccc3)[C@H]3C(=O)O[C@H](c4ccccc4)[C@H](c4ccccc4)N3[C@@H]2c2ccc(O)cc2)cc1 | -0.384 | 0.736 | -0.0824 | 0.857 | 1.2 | 1.52 | 1.34 | 0.254 (inactive) | 0.243 | -0.201
O=C(OCc1ccccc1)C1=CCC2c3[nH]c4ccccc4c3C(=O)C1N2S(=O)(=O)c1ccccc1[N+](=O)[O-] (stereo not given) | -0.154 | -0.0749 | 0.105 | 0.982 | 1.7 | 1.65 | 1.19 | -4.32 (inactive) | 0.627 | 0.0759
Cc1ccc(S[C@]2(C(=O)O)CC(=O)N(C(C)C)[C@@H]2c2ccc(CO)cc2I)cc1 | 1.83 | 1.16 | 0.0477 | -0.0395 | 0.175 | 1.89 | 1.16 | -0.974 (inactive) | 1.33 | -0.148
C=CCC(OC(C)=O)[C@@H]1[C@@H](N(Cc2ccc(-c3ccccc3)cc2)C(=O)c2cccc3ccccc23)c2cc(OCCCO)ccc2N1C(=O)c1ccc(-c2ccccc2)cc1 (stereo not given in full) | 0.103 | 0.177 | 0.0521 | 0.19 | 0.0198 | -0.0375 | -0.159 | -1.45 (inactive) | 0.461 | -0.0006
CC(C)C[C@@H]1NC(=O)[C@@H]2C[C@H](C(=O)NCc3ccc(F)cc3)[C@H](c3cccc(OCCO)c3)N2C1=O | 0.0163 | 0.297 | -0.0861 | 0.362 | -0.575 | -0.0212 | 1.32 | -0.148 (inactive) | -0.405 | -0.236
COC(=O)[C@@]1(Cc2ccc(OC)cc2)[C@H]2c3cc(C(=O)N(C)C)n(CCc4ccccn4)c3C[C@H]2CN1C(=O)c1ccccc1 | 1.63 | -0.0525 | 0.638 | 0.402 | 1.61 | 0.428 | 1.05 | 0.845 (inactive) | 1.38 | 0.47
[N-]=[N+]=Nc1ccccc1[C@H]1OC(c2ccc(OCCCO)cc2)=N[C@@]1(CCS(=O)(=O)c1ccccc1)C(N)=O | 1.5 | 0.449 | 0.0797 | 1.07 | 0.742 | 0.9 | 1.34 | 3.44 (inactive) | 1.04 | 0.111
CCC[C@@H]1C[C@@]1(CCC)[C@@H](NS(=O)(=O)c1cccc2cccnc12)c1ccc(Cl)cc1 | 0.561 | -0.754 | 0.0367 | 0.0835 | 0.763 | 0.858 | 0.917 | -3.58 (inactive) | 0.855 | -0.0729
COCC(=C=CC[C@@H](O)c1cccc(OCCO)c1)C[C@@H](O)c1ccccn1 | -0.19 | 0.0883 | -0.0707 | 0.338 | -0.17 | 1.11 | 1.3 | 0.93 (inactive) | -0.27 | 0.176
COCCCNC(=O)[C@@]1(C)c2ccccc2C(=O)N(C(C)C)[C@H]1c1ccc(CO)cc1 | -0.427 | 0.512 | -0.0996 | -0.0442 | 0.552 | 0.302 | 1.48 | 0.214 (inactive) | 0.114 | 0.0201
COc1ccc(C#Cc2ccc3c(c2)[C@]2(C(=O)N3)[C@H](C(=O)Nc3nc4ccccc4s3)[C@H]3C(=O)O[C@H](c4ccccc4)[C@H](c4ccccc4)N3[C@@H]2c2ccc(O)cc2)cc1 | -0.433 | 0.923 | 0.0956 | 1.13 | 1.29 | 1.38 | 1.34 | 1.46 (inactive) | 1.36 | -0.511
COc1ccccc1CN1C(=O)c2ccccc2[C@@]2(Cc3ccccc3N(CC(C)C)C2=O)[C@@H]1c1ccc(CO)cc1 | -0.211 | -0.44 | -0.0543 | 0.134 | -0.304 | -0.0503 | -0.738 | -0.0845 (inactive) | -0.595 | -0.0994
COc1cc(C(O)C2C=CC3C(=O)NC(=O)C3N2Nc2ccccn2)cc(OC)c1OC (stereo not given) | -0.184 | 0.299 | 0.0353 | 0.52 | 1.4 | 0.802 | 1.3 | 1.73 (inactive) | 0.0676 | -0.0618
